# Data reported in PubChem BioAssay (NCI).
# Where “and” joins values, the source holds several entries; their conditions need not be identical. Identical values can stand only once. About 83,000 compounds went through this panel and 20% of them were active in at least one assay; those are over-represented in the sample as a whole.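 Each cell line was grown in a 96-well plate and treated with one concentration of compound for 48 hours. Values below 10 were considered active.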 Unmarked numbers belong to inactive results. Calls of active or inactive are those of the source.
# Test system: PC-3 prostate
# Test: NCI-60 one-dose screen, 48 h (100 = growth as untreated, 0 = no growth, -100 = all killed)
# Conditions: 1 µM
# Method: Growth inhibition of the PC-3 human tumor cell line is measured as a screen for anti-cancer activity. Cells are grown in 96 well plates and exposed to the test compound for 48 hours. Compounds are tested at a single concentration, which is 10^-5 M for most compounds. The reported endpoint is percent growth (GI% or GIPRCNT), where numbers from 0 - 100% represent growth inhibition, and numbers from -100% - 0 represent cell death. For example, a value of 40 represents 60% growth inhibition. A value of 0 means no net growth occurred over the course of the experiment. A value of -40 indicates 40% of cells at the beginning of the experiment died by the end of the experiment. A value of -100 means all cells are dead at the end of the experiment.
# NCI-60 Human Tumor Cell Lines Screen was performed using the standard one-dose NCI protocol, which is described in more detail at https://dtp.cancer.gov/discovery_development/nci-60/default.htm.
# Compounds with GIPRCNT values below 10 were considered active. Activity score was based on GIPRCNT using the following formula: […]
# Score is 0 for GIPRCNT values of 100 or above, 50 for GIPRCNT values of 0, and 100 for GIPRCNT values of -100.
row,Compound,growth [%]
1,CC/C(=C(\c1ccc(O)cc1)c1ccc(OCCN(C)C(=O)COCCNC(=O)Cc2ccc3c(c2)CN([C@@H]2CCC(=O)NC2=O)C3=O)cc1)c1ccccc1,26.7
2,CC/C(=C(/c1ccc(O)cc1)c1ccc(OCCN(C)C(=O)CCOCCNC(=O)Cc2ccc3c(c2)CN([C@@H]2CCC(=O)NC2=O)C3=O)cc1)c1ccccc1,42.7

# Same assay, conditions: 10 µM
row,Compound,growth [%]
1,CC/C(=C(\c1ccc(O)cc1)c1ccc(OCCN(C)C(=O)COCCNC(=O)Cc2ccc3c(c2)CN([C@@H]2CCC(=O)NC2=O)C3=O)cc1)c1ccccc1,18.7
2,CC/C(=C(/c1ccc(O)cc1)c1ccc(OCCN(C)C(=O)CCOCCNC(=O)Cc2ccc3c(c2)CN([C@@H]2CCC(=O)NC2=O)C3=O)cc1)c1ccccc1,27.4

# Same assay, conditions: 10 µM unless noted
row,Compound,growth
1,CCC(=O)c1c2c(c3ccc4c5ccccc5ccc4n13)C(=O)c1ccccc1C2=O,77.1%
2,Cc1ccccc1NC(=O)c1cccc(NC(=O)CCl)c1,55.8%
3,COc1ccc(-c2nc3ccc(-c4nnc(SCC(=O)Nc5ccc(/C(C)=N\O)cc5)o4)cc3[nH]2)cc1,44.3%
4,O=C(Cn1c(/C=C/c2ccc([N+](=O)[O-])cc2)nc2ccccc2c1=O)Nc1ccccc1,85.1%
5,CCOc1ccccc1[C@H]1C(C(=O)c2ccc(Cl)cc2)C2(N[C@@H]1c1ccccc1)C(=O)Nc1ccc(Br)cc12 (stereo not given in full),5.34% (active)
6,Cn1cc(-c2cc(N)n3nc(-c4c[nH]c5ccccc45)cc3n2)c2cc(Cl)ccc21,-27.2% (active)
7,Nc1nnc(-c2cncc(Br)c2)c(-c2c[nH]c3ccc(Cl)cc23)n1,90.5%
8,CS(=O)(=O)Nc1cccc(-n2c(COc3ccc(OC(F)(F)F)cc3)nc3ccccc32)c1,70.7% and 103%
9,Clc1ccc(Nc2nnc(-c3c[nH]c4ccccc34)o2)cc1,60.7%
10,CC(C)(C)C(=O)c1c2c(c3ccc4c5ccccc5ccc4n13)C(=O)c1ccccc1C2=O,83%
11,Cc1ccc(C2CC(c3ccc(NC(=S)Nc4ccccc4)cc3)=NN2c2ccc(S(N)(=O)=O)cc2)cc1 (stereo not given),7.16% (active)
12,N#C/C(=C/c1ccc(Cl)cc1)c1nnc(NC(=O)c2ccc(-n3c(=O)[nH]c4ccccc4c3=O)cc2)s1,76.2%
13,Cc1cn(-c2cc(NC(=O)c3ccc(C)c(-n4cc(-c5cnc6cccnn56)nn4)c3)cc(C(F)(F)F)c2)cn1,102%
14,CC[C@]12C=CCN3CC[C@@]4(c5ccc(OC)cc5N(C)[C@H]4[C@@](O)(C(=O)OC)[C@@H]1OC(=O)CCCC[P+](c1ccc(F)cc1)(c1ccc(F)cc1)c1ccc(F)cc1)[C@@H]32,15.7%
15,CC[C@]12C=CCN3CC[C@]4(C(=C(C(=O)OC)C1)Nc1cc(OC)c([C@@H]5[C@H]6O[C@H]6[C@@]6(CC)CC(C(=O)OC)=C7Nc8cc(O)ccc8[C@@]78CCN5[C@@H]68)cc14)[C@@H]32,13.5%
16,N#C/C(=C/c1ccc([N+](=O)[O-])cc1)c1nnc(NC(=O)c2ccc(-n3c(=O)[nH]c4ccccc4c3=O)cc2)s1,90.9%
17,CCOc1ccc2[nH]c(=O)c(C(c3nnnn3CC3CCCO3)N3CCN(Cc4ccccc4)CC3)cc2c1 (stereo not given),94%
18,O=C1Nc2ccccc2/C1=C\c1ccc(OCC(=O)c2ccc(Br)cc2)cc1,62.4%

row,Compound,growth
1,CC(=O)c1ccc2c(N)c(C(=O)Nc3ccc(C(F)(F)F)cc3)sc2n1,70.2%
2,CC(=O)Nc1cccc(-n2c(COc3ccc(Br)cc3)nc3ccccc32)c1,72.8% and 103%
3,O=C1Nc2ccccc2/C1=C/C(=O)c1cc2ccccc2oc1=O,95.1%
4,N#Cc1ccc(C(=O)NNC(=O)CSc2nc3sc4c(c3c(=O)n2-c2ccc(Cl)cc2)CCCC4)cc1,67%
5,COc1ccc2c(c1)C(Sc1ccc(F)cc1)c1c(nc(N)c(C#N)c1N)O2 (stereo not given),55.1%
6,CC1=C(C(=O)OC(C)C)C(c2ccc(O)cc2)NC(=O)N1 (stereo not given),92.1%
7,COc1cc(CNC(=O)C[C@H](C)CCC=C(C)C)ccc1OCc1cn(-c2ccc(Br)cc2)nn1,81.4%
8,C#CCCCNCCNc1ccnc2cc(Cl)ccc12,73.1%
9,CNS(=O)(=O)N1CCc2c(Br)c3c(c(OC)c2C1CCc1ccccc1)OCO3 (stereo not given),4.03% (active)
10,Cc1ccc(C2CC(c3ccc(S(=O)(=O)NCCNc4nc(N(C)C)nc(N5CCOCC5)n4)cc3)=Nc3c(N)nc(N)nc3N2)cc1 (stereo not given),27.9%
11,Cc1ccc(C(=O)Nc2cccc(C(=O)NC(=S)Nc3ccc(S(N)(=O)=O)cc3)c2)cc1,78.9%
12,COc1ccccc1NC(=O)N/N=C/c1c[nH]c2ccccc12,35.2%
13,COc1cc2cc(C(=O)N3C[C@@H](CCl)c4c3cc(OC(=O)N(CCC(=O)N3CCN(C)CC3)[C@H]3CCSSC3)c3ccccc43)[nH]c2c(OC)c1OC,-4.51% (active)
14,N#Cc1cc(-c2ccc3ncnc(N4CCc5cc(F)c(Cl)cc54)c3c2)cnc1N,33.8%
15,COc1ccc(NC(=O)Cn2c(/C=C/c3ccc([N+](=O)[O-])cc3)nc3ccccc3c2=O)cc1,89.7%
16,C=CCSc1nnc(-c2ccc(-c3nc4ccccc4[nH]3)cc2)o1,57.5%
17,Clc1ccc(-c2nc3ccc(-c4nnc(SCc5ccccc5)o4)cc3[nH]2)cc1,25.1%
18,CC1=NN(C2=NC(=O)C(CC(=O)Nc3ccccc3C(F)(F)F)S2)C(c2ccc(N(C)C)cc2)C1 (stereo not given),34.6%
